PubChem BioAssay (NCI)
The panel holds about 83,000 compounds, 20% with a hit somewhere; the sample as a whole holds those more often.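 Interpretation: 100, growth as untreated; towards 0, rising growth inhibition; 0, no net growth; 0 to -100, cell death. Compounds scoring below 10 were considered active.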 Unmarked numbers belong to inactive results. The source made the active and inactive calls.

What follows are molecules tested on SN12C renal (assay: NCI-60 one-dose screen, 48 h (100 = growth as untreated, 0 = no growth, -100 = all killed)). Conditions: 1 µM.
Procedure: Growth inhibition of the SN12C human tumor cell line is measured as a screen for anti-cancer activity. Cells are grown in 96 well plates and exposed to the test compound for 48 hours. Compounds are tested at a single concentration, which is 10^-5 M for most compounds. The reported endpoint is percent growth (GI% or GIPRCNT), where numbers from 0 - 100% represent growth inhibition, and numbers from -100% - 0 represent cell death. For example, a value of 40 represents 60% growth inhibition. A value of 0 means no net growth occurred over the course of the experiment. A value of -40 indicates 40% of cells at the beginning of the experiment died by the end of the experiment. A value of -100 means all cells are dead at the end of the experiment.
NCI-60 Human Tumor Cell Lines Screen was performed using the standard one-dose NCI protocol, which is described in more detail at https://dtp.cancer.gov/discovery_development/nci-60/default.htm.
Compounds with GIPRCNT values below 10 were considered active. Activity score was based on GIPRCNT using the following formula: […]
Score is 0 for GIPRCNT values of 100 or above, 50 for GIPRCNT values of 0, and 100 for GIPRCNT values of -100.
For `CC/C(=C(/c1ccc(O)cc1)c1ccc(OCCN(C)C(=O)CCOCCNC(=O)Cc2ccc3c(c2)CN([C@@H]2CCC(=O)NC2=O)C3=O)cc1)c1ccccc1`, the growth was 89%.

Same assay, conditions: 10 µM
`CC/C(=C(/c1ccc(O)cc1)c1ccc(OCCN(C)C(=O)CCOCCNC(=O)Cc2ccc3c(c2)CN([C@@H]2CCC(=O)NC2=O)C3=O)cc1)c1ccccc1` showed a growth of 78%.

Same assay, conditions: 10 µM unless noted
With `CC(C)C[C@H](NC(=O)CNC(=O)C[C@H]1O[C@@H]2OC3(C)CC[C@H]4[C@H](C)CC[C@@H]([C@H]1C)[C@@]24O3)B(O)O` the growth was -39.2% (active).
`COC(=O)c1ccc(-c2c(-c3ccccc3)c(F)c3oc(C(=O)OC)c(N)c3c2-c2ccccc2)cc1` was tested, and the growth was 98.1%.
`COc1ccc(NC(=O)CSc2nnc(-c3ccc(-c4nc5ccccc5[nH]4)cc3)o2)cc1` was tested, and the growth was 31%.
`COC(=O)c1cc(C(=O)C(F)(F)F)n2c3ccccc3c3ccccc3c12` gave a growth of 53.1%.
For `CC(C)C[C@H](NC(=O)[C@@H]1CCCCCCCCCCC(=O)N[C@@H](CC(=O)N2CCC[C@@H]2C2CCCC2)C(=O)N1)B(O)O`, the growth was -88.9% (active).
Molecule `O=C(Nc1nc2ccccc2s1)Nc1ccccc1Cl` has a growth of 83.9%.
With `Cc1cc(C2(c3cc(C)c(OCC(O)CNc4c(C)n(C)n(-c5ccccc5)c4=O)cc3C(C)C)OC(=O)c3ccccc32)c(C(C)C)cc1OCC(O)CNc1c(C)n(C)n(-c2ccccc2)c1=O` (stereo not given) the growth was 26.6%.
In the case of `Nc1cc(-c2c[nH]c3ccc(F)cc23)nc2cc(-c3c[nH]c4ccccc34)nn12`, the growth is reported as 41.2%.
In the case of `O=C(N=Nc1c(O)[nH]c2ccc(Br)cc12)c1ccc2nc(-c3ccc(Cl)cc3)[nH]c2c1`, the growth is reported as -50.8% (active).
For `FC(F)(F)CN1CCN(CCn2c(C(F)(F)F)cc3c(Cl)ncnc32)CC1`, the growth was 34.8%.
`CC(C)(C)C(=O)c1c2c(c3ccc4c5ccccc5ccc4n13)C(=O)c1ccccc1C2=O` gave a growth of 99%.
Work on `O=C1Nc2cc(-c3ccc(NS(=O)(=O)c4ccc(-c5ccccc5)cc4)cc3)ccc2/C1=C/c1ccc[nH]1` yielded a growth of 16.3%.
In the case of `O=C(Nc1ccc(-c2ccc3c(c2)NC(=O)/C3=C\c2ccc[nH]2)cc1)Nc1ccc(Cl)c(Cl)c1`, the growth is reported as 68.7%.
Molecule `O=C(/C=C1\C(=O)N(Cc2ccccc2)c2ccccc21)c1cc2ccccc2oc1=O` has a growth of 93%.
With `COc1ccc2[nH]cc(-c3cc(N)n4nc(-c5c[nH]c6ccccc56)cc4n3)c2c1` the growth was 49.1%.
`COc1c(B(O)O)cc(F)cc1-c1nc2ccc3[nH]ncc3c2c2c1COCC2` gave a growth of 50.3%.
For `COc1ccc(N=Nc2c(N)nn3c(-c4ccc([N+](=O)[O-])cc4)ccnc23)cc1`, the growth was 92.7%.
In the case of `CN(C(=O)CN1C(=O)/C(=C/c2ccco2)SC1=S)C1CCS(=O)(=O)C1` (stereo not given), the growth is reported as 104%.
With `O=C(NNC(=S)NC(=O)c1ccccc1)c1ccc(OCc2nc3ccc(Cl)cc3[nH]2)cc1` the growth was -80.2% (active).
For `O=C(NN1C(=O)/C(=C/C=C/c2ccc([N+](=O)[O-])o2)SC1=S)c1ccc(O)cc1`, the growth was -97.5% (active).
`CC1=C(C(=O)OCc2ccccc2)C(c2ccc(N(C)C)cc2)n2c(nc3ccccc32)N1` (stereo not given) was tested, and the growth was 98.2%.
With `Cc1ccc(C(=O)Nc2cccc(C(=O)NC(=S)Nc3ccc(S(N)(=O)=O)cc3)c2)cc1` the growth was 76.8%.
Molecule `N#CC1=C(c2cccs2)Nc2c(c(-c3ccccc3)nn2-c2ccccc2)C12C(=O)Nc1ccccc12` (stereo not given) has a growth of 55.3%.
Molecule `Cc1nn(-c2ccccc2)c2nc(C)n(C(=O)N/N=C/c3ccccc3)c(=O)c12` has a growth of 97.9%.
In the case of `O=C1CC(c2ccc(I)cc2)OC2C=Cc3ccccc3C12` (stereo not given), the growth is reported as 99%.
`COc1ccc(NC(=O)NN2C(=O)c3ccccc3N(C)C2c2ccc(OC)cc2)cc1` (stereo not given) gave a growth of 103%.
`O=C(N/N=C/c1ccoc1)c1[nH]c2ccc(Br)cc2c1-c1ccccc1` was tested, and the growth was -95.8% (active).
In the case of `CCCCCCCCCc1ccc(C(=O)Nc2cc(C)ccc2C(=O)OC)cc1`, the growth is reported as 101%.
`COc1cc(-c2ccc3ncnc(N4CCc5ccc(Cl)cc54)c3c2)cnc1Cl` was tested, and the growth was 26.9%.
With `CC1=C(C(=O)Nc2ccccc2)C(c2ccc3ccccc3c2)n2c(nc3ccccc32)N1` (stereo not given) the growth was 14.4%.
Molecule `Cc1ccc(S(=O)(=O)Nc2ccc(-c3ccc4c(c3)NC(=O)/C4=C\c3ccc[nH]3)cc2)cc1` has a growth of 85.8%.
`COc1ccc(-c2nc3ccc(-c4nnc(SCc5ccccc5)o4)cc3[nH]2)cc1OC` was tested, and the growth was -2.42% (active).
For `Cc1cnc2ccc(Oc3ccccc3-c3ccccc3)nn12`, the growth was 100%.
`O=C(CSc1nc2sc3c(c2c(=O)n1-c1ccc(Cl)cc1)CCCC3)N/N=C/C=C/c1ccccc1` was tested, and the growth was 15.4%.
For `CNc1nc2ccccc2n2c(-c3ccc(O)c(O)c3)cnc12`, the growth was 4.03% (active).
With `N#Cc1c(-c2ccc(F)cc2)nc(SCc2ccccc2)nc1N1CCNCC1` the growth was -93.5% (active).
`Cc1ccc(Cl)cc1NC(=O)Nc1nc2ccc([N+](=O)[O-])cc2s1` was tested, and the growth was -25.7% (active).
For `NS(=O)(=O)c1ccc(Nc2nc(SCC(=O)c3ccc(F)cc3)nc3ccccc23)cc1`, the growth was 53.8%.
